The text below walks through data of PubChem BioAssay (NCI).

The nature of test [1]: NCI Yeast Anticancer Drug Screen. Data for the rad50 strain (AID 155).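 Further: 0% = growth of vehicle-only cultures of the same strain.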 The conditions noted are these: S. cerevisiae rad50 strain growth inhibition, stronger effect = higher value. The essentials: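 Compounds were tested on a yeast strain with an engineered DNA damage repair alteration; the reported value is growth inhibition normalised to vehicle treatment.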
Test [2] in a line: NCI Yeast Anticancer Drug Screen. Data for the mec2-1 strain (AID 157). As to conditions: S. cerevisiae mec2-1 strain, stronger effect = higher value. The essentials:
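Yeast mec2-1 mutant treated with compound. Readout: growth inhibition vs vehicle controls.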

The nature of test [3]: NCI Yeast Anticancer Drug Screen. Data for the sgs1 mgt1 strain (AID 161).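 Further: 0% = growth of cultures given vehicle only.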 As to conditions: S. cerevisiae sgs1 mgt1 strain, stronger effect = higher value. The essentials:
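Inhibition of yeast growth, normalised to vehicle-treated controls, is reported for a strain bearing genetic alterations in DNA damage repair.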

Test [4] can be described thus: NCI Yeast Anticancer Drug Screen. Data for the cln2 rad14 strain (AID 165).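 Further: 0% = growth equal to vehicle treated cultures.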 As to conditions: S. cerevisiae cln2 rad14 strain, stronger effect = higher value. The essentials: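 cln2 rad14 yeast strain; compound exposure; growth inhibition read vs vehicle controls.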
The nature of test [5]: NCI Yeast Anticancer Drug Screen. Data for the bub3 strain (AID 167). The conditions noted are these: S. cerevisiae bub3 mutant strain, stronger effect = higher value. The essentials:
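Growth of a checkpoint-deficient yeast mutant is measured after compound exposure. Values represent inhibition relative to vehicle.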

Test [6] can be described thus: NCI Yeast Anticancer Drug Screen. Data for the mlh1 rad18 strain (AID 175). The conditions noted are these: S. cerevisiae mlh1 rad18 strain growth inhibition, stronger effect = higher value. The essentials: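 Yeast w/ defined DNA-repair lesions; compound exposure; growth vs vehicle controls → % inhibition.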
Setting [7] is: at 5.0 µM (retest, dose inferred, filed as 0.5).
Where [8] appears, read: at 50.0 µM (retest, dose inferred, filed as 5.0).

About 79,000 compounds went through this panel and 15% of them were active in at least one assay; those are over-represented in the sample as a whole. Unmarked numbers belong to inactive results. Active and inactive are the calls of the source. No stated cut-off is given here; in the data, active means growth inhibition above about 70%; inactive means the rest.

Regarding `CCCN1CSC(=S)N(CCC)C1`, the growth inhibition in test [1] (setting [7]) was 41%; in test [1] (setting [8]), 92% (active); in test [1] (at 50.0 µM) it was 52.5%; in test [2] (setting [7]) it was 48%; in test [2] (setting [8]) it was 92% (active); in test [2] (at 50.0 µM) it was 77% (active). Besides, the growth inhibition in test [3] (setting [7]) is 32%; in test [3] (setting [8]) it was 99% (active); in test [3] (at 50.0 µM), 80.5% (active); in test [4] (setting [7]), 66%; in test [4] (setting [8]), 98% (active); in test [4] (at 50.0 µM) it was 32.1%. Further, the growth inhibition in test [5] (setting [7]) is 34%; in test [5] (setting [8]), 100% (active); in test [5] (at 50.0 µM), 86.2% (active); in test [6] (setting [7]), 37%; in test [6] (setting [8]), 97% (active); in test [6] (at 50.0 µM), 72.8% (active).
For `Cc1ccccc1Nc1nc(-c2ccccc2)nc(N)c1N=O`, the growth inhibition is 9% in test [1] (setting [7]); 98% (active) in test [1] (setting [8]); 59.2% in test [1] (at 50.0 µM); 9% in test [2] (setting [7]); 98% (active) in test [2] (setting [8]); 43% in test [2] (at 50.0 µM). The growth inhibition in test [3] (setting [7]) is 32%; in test [3] (setting [8]), 98% (active); in test [3] (at 50.0 µM), 72.8% (active); in test [4] (setting [7]), 13%; in test [4] (setting [8]) it was 97% (active); in test [4] (at 50.0 µM), 28.6%. Further, the growth inhibition in test [5] (setting [7]) was 4%; in test [5] (setting [8]), 97% (active); in test [5] (at 50.0 µM) it was 45%; in test [6] (setting [7]) it was 9%; in test [6] (setting [8]) it was 97% (active); in test [6] (at 50.0 µM), 59%.
Consider `Cn1sc2ccccc2c1=S`, for which the growth inhibition in test [1] (setting [7]) is -112%; in test [1] (setting [8]), 98% (active); in test [1] (at 50.0 µM), 99.6% (active); in test [2] (setting [7]), -39%; in test [2] (setting [8]) it was 99% (active); in test [2] (at 50.0 µM), 99.8% (active). In addition, the growth inhibition in test [3] (setting [7]) was -47%; in test [3] (setting [8]), 99% (active); in test [3] (at 50.0 µM) it was 99.7% (active); in test [4] (setting [7]), -78%; in test [4] (setting [8]), 98% (active); in test [4] (at 50.0 µM), 99.5% (active). The growth inhibition is -49% in test [5] (setting [7]); 98% (active) in test [5] (setting [8]); 99.5% (active) in test [5] (at 50.0 µM); -95% in test [6] (setting [7]); 98% (active) in test [6] (setting [8]); 99.7% (active) in test [6] (at 50.0 µM).
Turning to `Cn1c(=O)c2c(nc(OCC(C)(C)C)n2C)n(C)c1=O`, the growth inhibition was 4% in test [1] (setting [7]); 2% in test [1] (setting [8]); -5.2% in test [1] (at 50.0 µM); 0% in test [2] (setting [7]); 5% in test [2] (setting [8]); 10.9% in test [2] (at 50.0 µM). The growth inhibition in test [3] (setting [7]) was 3%; in test [3] (setting [8]), -1%; in test [3] (at 50.0 µM), 26.1%; in test [4] (setting [7]) it was 9%; in test [4] (setting [8]), 8%; in test [4] (at 50.0 µM) it was 8.75%. Also, the growth inhibition is 0% in test [5] (setting [7]); 3% in test [5] (setting [8]); 16.9% in test [5] (at 50.0 µM); -13% in test [6] (setting [7]); 3% in test [6] (setting [8]); 23.8% in test [6] (at 50.0 µM).
Consider `O=[N+]([O-])/C(=C\c1cccs1)c1ccccc1`, for which the growth inhibition is 90% (active) in test [1] (setting [7]); 98% (active) in test [1] (setting [8]); 99.2% (active) in test [1] (at 50.0 µM); 92% (active) in test [2] (setting [7]); 99% (active) in test [2] (setting [8]); 99.7% (active) in test [2] (at 50.0 µM). The growth inhibition in test [3] (setting [7]) is 83% (active); in test [3] (setting [8]) it was 99% (active); in test [3] (at 50.0 µM), 99.5% (active); in test [4] (setting [7]) it was 75% (active); in test [4] (setting [8]), 99% (active); in test [4] (at 50.0 µM), 99.1% (active). Besides, the growth inhibition in test [5] (setting [7]) is 90% (active); in test [5] (setting [8]), 99% (active); in test [5] (at 50.0 µM) it was 99.5% (active); in test [6] (setting [7]) it was 96% (active); in test [6] (setting [8]), 99% (active); in test [6] (at 50.0 µM) it was 99.3% (active).
Consider `CCOC(=O)c1sc(N/N=C2\NC(=O)/C(=C/c3ccc([N+](=O)[O-])cc3)S2)nc1C`, for which the growth inhibition in test [1] (setting [7]) was 13%; in test [1] (setting [8]), 74% (active); in test [1] (at 50.0 µM), 92.8% (active); in test [2] (setting [7]), 10%; in test [2] (setting [8]) it was 90% (active); in test [2] (at 50.0 µM), 73.9% (active). In addition, the growth inhibition was 12% in test [3] (setting [7]); 92% (active) in test [3] (setting [8]); 97.7% (active) in test [3] (at 50.0 µM); -4% in test [4] (setting [7]); 87% (active) in test [4] (setting [8]); 87.1% (active) in test [4] (at 50.0 µM). Further, the growth inhibition in test [5] (setting [7]) was -26%; in test [5] (setting [8]), 92% (active); in test [5] (at 50.0 µM) it was 95.3% (active); in test [6] (setting [7]), 22%; in test [6] (setting [8]) it was 92% (active); in test [6] (at 50.0 µM) it was 96.2% (active).
Take `O=[N+]([O-])c1ccc(Sc2ccc([N+](=O)[O-])o2)cc1`: the growth inhibition is 95% (active) in test [1] (setting [7]); 99% (active) in test [1] (setting [8]); 13.9% in test [1] (at 50.0 µM); 94% (active) in test [2] (setting [7]); 100% (active) in test [2] (setting [8]); 16.5% in test [2] (at 50.0 µM). Moreover, the growth inhibition in test [3] (setting [7]) is 95% (active); in test [3] (setting [8]), 100% (active); in test [3] (at 50.0 µM), 52.1%; in test [4] (setting [7]) it was 89% (active); in test [4] (setting [8]), 99% (active); in test [4] (at 50.0 µM), -9.05%. The growth inhibition is 98% (active) in test [5] (setting [7]); 99% (active) in test [5] (setting [8]); 60.7% in test [5] (at 50.0 µM); 97% (active) in test [6] (setting [7]); 99% (active) in test [6] (setting [8]); 59.8% in test [6] (at 50.0 µM).
For the compound `CC[n+]1ccc(Nc2ccc(NC(=O)c3ccc(C(=O)Nc4ccc(Nc5cc[n+](CC)c(N)n5)cc4)cc3)cc2)nc1N`, the growth inhibition in test [1] (setting [7]) was 24%; in test [1] (setting [8]), 98% (active); in test [1] (at 50.0 µM) it was 98.2% (active); in test [2] (setting [7]) it was 30%; in test [2] (setting [8]), 99% (active); in test [2] (at 50.0 µM), 98.9% (active). Further, the growth inhibition in test [3] (setting [7]) is 26%; in test [3] (setting [8]), 99% (active); in test [3] (at 50.0 µM), 99% (active); in test [4] (setting [7]), -3%; in test [4] (setting [8]), 98% (active); in test [4] (at 50.0 µM), 97.3% (active). For the same compound, the growth inhibition in test [5] (setting [7]) was 28%; in test [5] (setting [8]), 96% (active); in test [5] (at 50.0 µM), 98% (active); in test [6] (setting [7]) it was 50%; in test [6] (setting [8]), 99% (active); in test [6] (at 50.0 µM) it was 98.3% (active).
In the case of `COC(=O)C1(C)CC2C(C)(CCC3(C)C4=CC=C5C(=CC(=O)C(O)=C5C)C4(C)CCC23C)CC1O` (configuration not stated), the growth inhibition is 44% in test [1] (setting [7]); 98% (active) in test [1] (setting [8]); 85.8% (active) in test [1] (at 50.0 µM); 44% in test [2] (setting [7]); 98% (active) in test [2] (setting [8]); 87.9% (active) in test [2] (at 50.0 µM). Besides, the growth inhibition was 48% in test [3] (setting [7]); 98% (active) in test [3] (setting [8]); 90.3% (active) in test [3] (at 50.0 µM); 51% in test [4] (setting [7]); 97% (active) in test [4] (setting [8]); 88% (active) in test [4] (at 50.0 µM). The growth inhibition was 75% (active) in test [5] (setting [7]); 98% (active) in test [5] (setting [8]); 87.3% (active) in test [5] (at 50.0 µM); 50% in test [6] (setting [7]); 96% (active) in test [6] (setting [8]); 85.8% (active) in test [6] (at 50.0 µM).
